About 83,000 compounds went through this panel and 20% of them were active in at least one assay; those are over-represented in the sample as a whole.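 Single-concentration screen, 48 h exposure, 96-well plates. Endpoint: percent growth. Below 10 = active.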 Values without a mark were called inactive. Calls of active or inactive are those of the source.

Test systems include NCI-H23 lung; NCI-H226 lung; HOP-62 NSCLC; NCI-H460 lung; HOP-92 NSCLC; NCI-H522 lung; A549/ATCC NSCLC; 786-0 renal; COLO 205 colon; DU-145 prostate; K-562 leukemia; MALME-3M melanoma; MDA-MB-231 breast; RXF 393 renal; SF-268 CNS; SF-295 CNS; SF-539 CNS; UACC-257 melanoma; M14 melanoma.
Holding throughout (test): NCI-60 one-dose screen, 48 h (100 = growth as untreated, 0 = no growth, -100 = all killed)
What all share (details): 10 µM

As for `Cc1ccc(NCCN(C)CC(C)O)c2c(=O)c3ccccc3sc12` (configuration not stated), the growth in the experiment on NCI-H23 lung is 57.4%; in the experiment on NCI-H226 lung, 66.1%; in the experiment with HOP-62 NSCLC, 48%; with NCI-H460 lung, 15.6%; in the experiment with HOP-92 NSCLC, 32.4%; with NCI-H522 lung, 44.4%. The growth was 21.6% in the experiment with A549/ATCC NSCLC; 40.5% with 786-0 renal; -43.3% (active) with COLO 205 colon; 47.4% in the experiment with DU-145 prostate; 0.188% (active) in the experiment on K-562 leukemia; 34.6% in the experiment with MALME-3M melanoma. Further, the growth in the experiment with MDA-MB-231 breast was 36.9%; in the experiment with RXF 393 renal it was 24.8%; with SF-268 CNS it was 56.6%; with SF-295 CNS, 53.3%; in the experiment with SF-539 CNS, 53.2%; in the experiment on UACC-257 melanoma it was 45.9%. Moreover, the growth in the experiment on M14 melanoma was -49% (active).

In the case of `C=C(C)[C@@H]1CC[C@]2(COCCC#N)CC[C@]3(C)[C@H](CC[C@@H]4[C@@]5(C)Cc6c([nH]c7ccccc67)C(C)(C)[C@@H]5CC[C@]43C)[C@@H]12`, the growth was 90.6% with NCI-H23 lung; 94.5% in the experiment on NCI-H226 lung; 105% with HOP-62 NSCLC; 84.9% in the experiment on NCI-H460 lung; 107% with HOP-92 NSCLC; 87% with NCI-H522 lung. Besides, the growth with A549/ATCC NSCLC is 99.8%; in the experiment with 786-0 renal, 101%; in the experiment with COLO 205 colon, -42.8% (active); with DU-145 prostate, 100%; with K-562 leukemia it was 100%; in the experiment with MALME-3M melanoma, 119%. Further, the growth in the experiment on MDA-MB-231 breast is 109%; in the experiment on RXF 393 renal it was 112%; with SF-268 CNS, 101%; with SF-295 CNS, 104%; with SF-539 CNS it was 101%; with UACC-257 melanoma it was 116%. The growth in the experiment with M14 melanoma was 98.7%.

Turning to `COc1ccc(-c2nnc(SCC(=O)Nc3ccc(C(=O)/C=C/c4ccccc4)cc3)n2-c2ccccc2)cc1OC`, the growth is 80.8% in the experiment with NCI-H23 lung; 50.4% in the experiment with NCI-H226 lung; 102% with HOP-62 NSCLC; 37.1% in the experiment on NCI-H460 lung; 78.4% in the experiment with HOP-92 NSCLC; 53.8% in the experiment on NCI-H522 lung. Further, the growth is 51.9% with A549/ATCC NSCLC; 67.1% with 786-0 renal; 56.1% with COLO 205 colon; 50.4% in the experiment on DU-145 prostate; 37.2% in the experiment on K-562 leukemia; 36.4% in the experiment on MALME-3M melanoma. Besides, the growth with MDA-MB-231 breast was 73.4%; in the experiment with RXF 393 renal, 72.4%; in the experiment on SF-268 CNS, 84.8%; in the experiment with SF-295 CNS, 106%; in the experiment on SF-539 CNS, 0.289% (active); with UACC-257 melanoma, 72.4%. In the experiment with M14 melanoma, the growth was 57.7%.

In the case of `CCOC(=O)C(C)(c1ccccc1)c1ccccc1`, the growth is 106% in the experiment with NCI-H23 lung; 100% in the experiment with NCI-H226 lung; 95% with HOP-62 NSCLC; 106% with NCI-H460 lung; 98.6% in the experiment on HOP-92 NSCLC; 94.8% in the experiment with NCI-H522 lung. Besides, the growth in the experiment with A549/ATCC NSCLC was 92.9%; with 786-0 renal, 119%; in the experiment on COLO 205 colon, 120%; with DU-145 prostate it was 106%; in the experiment with K-562 leukemia, 113%; in the experiment on MALME-3M melanoma, 112%. Besides, the growth in the experiment with MDA-MB-231 breast is 111%; with RXF 393 renal it was 123%; with SF-268 CNS, 104%; with SF-295 CNS, 102%; in the experiment with SF-539 CNS, 97.7%; with UACC-257 melanoma, 93.5%. Further, the growth with M14 melanoma was 102%.

Take `CCCCN(CCCC)C(=O)[C@H](CC)[C@@H]1CC[C@@H](C)[C@@H]([C@H](C)[C@@H](O)[C@@H](C)C(=O)[C@H](CC)C2O[C@]3(C=C[C@@H](O)[C@]4(CC[C@@](C)([C@H]5CC[C@](O)(CC)[C@H](C)O5)O4)O3)[C@H](C)C[C@@H]2C)O1` (some centres not stated): the growth is -11.8% (active) in the experiment on NCI-H23 lung; -2.42% (active) in the experiment with NCI-H226 lung; 7.81% (active) in the experiment on HOP-62 NSCLC; -4.44% (active) in the experiment with NCI-H460 lung; -25.6% (active) with HOP-92 NSCLC; -18.4% (active) in the experiment with NCI-H522 lung. The growth was 9.11% (active) in the experiment on A549/ATCC NSCLC; 17.4% in the experiment with 786-0 renal; -77.6% (active) in the experiment on COLO 205 colon; 35.4% with DU-145 prostate; 14.1% in the experiment on K-562 leukemia; -15.8% (active) with MALME-3M melanoma. Besides, the growth in the experiment on MDA-MB-231 breast is -25.3% (active); in the experiment with RXF 393 renal, -3.81% (active); with SF-268 CNS it was 19.6%; in the experiment on SF-295 CNS, -10.4% (active); in the experiment with SF-539 CNS, 16.9%; with UACC-257 melanoma, 0.418% (active). Moreover, the growth in the experiment with M14 melanoma is 14.2%.

As for `N#CC1=C(N)Oc2cc(N)ccc2C1c1cccnc1` (configuration not stated), the growth in the experiment on NCI-H23 lung was 92.1%; in the experiment on NCI-H226 lung, 101%; in the experiment on HOP-62 NSCLC, 92.7%; with NCI-H460 lung, 97.5%; in the experiment with HOP-92 NSCLC it was 111%; in the experiment with NCI-H522 lung, 75%. Moreover, the growth in the experiment with A549/ATCC NSCLC was 100%; in the experiment on 786-0 renal it was 90.7%; in the experiment with COLO 205 colon, 113%; in the experiment with DU-145 prostate it was 104%; in the experiment with K-562 leukemia, 83.3%; with MALME-3M melanoma, 98.6%. Moreover, the growth is 101% in the experiment on MDA-MB-231 breast; 108% in the experiment on RXF 393 renal; 93.4% with SF-268 CNS; 99.7% in the experiment on SF-295 CNS; 96.1% in the experiment with SF-539 CNS; 109% with UACC-257 melanoma. The growth in the experiment with M14 melanoma was 87.3%.

In the case of `O=C(CCc1nnc2sc(-c3cc(O)c(O)c(O)c3)nn12)c1nc2ccccc2[nH]1`, the growth in the experiment with NCI-H23 lung was 88.9%; in the experiment on NCI-H226 lung, 89.9%; in the experiment with HOP-62 NSCLC, 105%; in the experiment on NCI-H460 lung, 105%; with HOP-92 NSCLC, 69.4%; with NCI-H522 lung, 98.3%. Also, the growth is 108% in the experiment on A549/ATCC NSCLC; 107% in the experiment with 786-0 renal; 114% in the experiment with COLO 205 colon; 112% in the experiment with DU-145 prostate; 8.3% (active) in the experiment on K-562 leukemia; 103% in the experiment on MALME-3M melanoma. Also, the growth in the experiment on MDA-MB-231 breast was 102%; in the experiment on RXF 393 renal, 115%; in the experiment on SF-268 CNS it was 113%; with SF-295 CNS, 82.8%; with SF-539 CNS, 80%; in the experiment on UACC-257 melanoma it was 110%. Further, in the experiment with M14 melanoma, the growth is 105%.

For `Cc1ccc2nc(Cl)c(-c3nc4ccccc4o3)cc2c1`, the growth in the experiment with NCI-H23 lung is 77.6%; with NCI-H226 lung it was 90.7%; in the experiment with HOP-62 NSCLC it was 92.7%; with NCI-H460 lung it was 106%; in the experiment with HOP-92 NSCLC, 83%; with NCI-H522 lung, 90.3%. Further, the growth in the experiment on A549/ATCC NSCLC is 99.6%; in the experiment with 786-0 renal, 99.5%; with COLO 205 colon, 89.5%; in the experiment with DU-145 prostate, 103%; with K-562 leukemia it was 80.7%; with MALME-3M melanoma, 86.9%. Also, the growth is 91.4% in the experiment with MDA-MB-231 breast; 102% in the experiment on RXF 393 renal; 87.9% in the experiment with SF-268 CNS; 105% in the experiment on SF-295 CNS; 99.2% in the experiment with SF-539 CNS; 108% in the experiment on UACC-257 melanoma. In addition, the growth with M14 melanoma is 106%.

For the origin of these results see PubChem BioAssay (NCI).
